This passage reports AC50 and outcome results from PubChem BioAssay (EPA / NIEHS).

Molecules are shown by their SMILES. Active and inactive are the calls of the source. The calls were made as follows: active = hit-call score of the fitted dose curve at least 0.9, where 1 is the maximum; inactive = score below 0.9.

The nature of this assay: ATG_ERE_CIS: Attagene CIS-FACTORIAL HepG2 Assay for Estrogen Response Element (ERE) (AID 2282940). The conditions noted are these: HepG2 ERE cis-reporter, Attagene RNA transcript; actives raise or lower the signal. Put shortly:
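Fluorescence of capillary-separated, FAM-labelled reporter cDNA fragments indicates reporter mRNA levels in HepG2 cells exposed to chemicals for 24 h. Transient transfection with cis-regulated units; data fitted in both directions against DMSO.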
Take `CCCCCc1ccc(O)cc1`: the AC50 (usually the concentration at which the activity in the assay is half-maximal) was 2.4 µM (active). On to `NC(C(F)(F)F)C(F)(F)F`, for which the compound was called inactive. For `Oc1cc2ccccc2cc1O`, the AC50 is 100 µM (active). With `FC(F)(F)N1C(F)(F)C(F)(F)OC(F)(F)C1(F)F`, the call was inactive.

Turning to `O=C(C=C(O)C(F)(F)F)C(F)(F)F`, the outcome was inactive.

Take `C=COC(=O)C(C)(C)CCCCCC`: the AC50 was 100 µM (active).

Turning to `O=C(c1cc(O)c(O)c(O)c1)c1ccc(O)c(O)c1O`, the outcome was inactive. Still for that read-out and setting: in the case of `CCCCCCCCCCCC(=O)NCCCN(C)C` it was “inactive”; in that of `FCOC(C(F)(F)F)C(F)(F)F`, “inactive”. As for `CCCCCCc1ccc(N)cc1`, the AC50 is 5.06 µM (active).

As for `FC(F)(F)C(F)(F)C(F)(F)C(F)(F)I`, the call was inactive. For the compound `COc1ccc(C#N)cc1`, the compound was classed as inactive. On to `C=CC(=O)OCCC(F)(F)C(F)(F)C(F)(F)C(F)(F)C(F)(F)C(F)(F)F`, for which the AC50 is 30.9 µM (active).

Take `O=C(F)C(F)(F)C(F)(F)C(F)(F)C(F)F`: the outcome was inactive. As to `CN(C)CCOC(c1ccccc1)c1ccccc1`, the compound was classed as inactive. As for `Nc1ccn([C@@H]2O[C@H](CO)[C@@H](O)C2O)c(=O)n1` (some centres undefined), the compound was called inactive.

Regarding `NNC(=O)CCCCC(=O)NN`, the compound was called inactive. Turning to `COC(O)c1ccccc1` (centres undefined), the AC50 was 18.1 µM (active). Regarding `CCCCCCCCCCCC[N+](C)(C)CCCCCCCCCCCC`, the compound was classed as inactive. As to `Cc1ccccc1OCC(=O)O`, the outcome was inactive. As to `O=C(Nc1cccc([N+](=O)[O-])c1)c1cc2ccccc2cc1O`, the AC50 was 3.32 µM (active). With `Brc1ccc(Oc2ccc(Br)cc2Br)cc1`, the compound was called inactive. Take `O=S(=O)(c1ccc(OCc2ccccc2)cc1)c1ccccc1O`: the result was inactive. As to `O=C(F)C(F)(F)C(F)(F)C(F)(F)C(=O)F`, the result was inactive.
